Records with an inconclusive call do not appear. Where a call stands in place of a potency, no number is given. Calls of active or inactive are those of the source. Calls follow the shape of the dose curve; as a rule, active = well fitted inhibition curve with a large enough effect in the repeat runs; inconclusive = weak or mixed curves; inactive = no such curve, though single readings can be large or run the other way.
Potency is read from the fitted curve at half-maximal effect.

Chain of Cytochrome P450 2D6 (Homo sapiens) (P10635 whole entry, looked up): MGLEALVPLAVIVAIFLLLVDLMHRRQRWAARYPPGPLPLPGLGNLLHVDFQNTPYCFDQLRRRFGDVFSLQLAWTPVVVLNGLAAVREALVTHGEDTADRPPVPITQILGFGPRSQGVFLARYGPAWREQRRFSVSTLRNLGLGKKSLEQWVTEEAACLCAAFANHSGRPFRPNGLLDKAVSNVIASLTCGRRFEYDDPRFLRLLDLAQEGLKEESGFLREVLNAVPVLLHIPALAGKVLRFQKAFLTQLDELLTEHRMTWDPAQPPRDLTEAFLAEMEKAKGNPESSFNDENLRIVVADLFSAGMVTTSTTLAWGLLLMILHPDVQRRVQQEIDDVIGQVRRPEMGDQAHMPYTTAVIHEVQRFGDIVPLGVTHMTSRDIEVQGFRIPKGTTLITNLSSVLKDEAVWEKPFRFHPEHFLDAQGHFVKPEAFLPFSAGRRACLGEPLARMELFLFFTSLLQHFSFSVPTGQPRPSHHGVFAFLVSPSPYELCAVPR

In this assay the target is Cytochrome P450 2D6 (Homo sapiens) (UniProt P10635). The experiment in a line: Cytochrome P450 Family 2 Subfamily D Member 6 (CYP2D6) small molecule antagonists: luciferase reporter qHTS assay (AID 1671196). Also: nearly all actives have a fitted effect of over 50% in size. The settings on record: P450-Glo CYP2D6 enzyme assay, luciferin luminescence, 1 h; series mostly up to 115 µM. From the text:
U.S. Tox21 Program National Center for Advancing Translational Sciences [NCATS] U.S. Environmental Protection Agency [EPA] National Institutes of Environmental Health Sciences [NIEHS] National Toxicology Program [NTP] U.S. Food and Drug Administration [FDA] Tox21 Assay Overview: Cytochrome P450 (CYP) enzymes are membrane-bound hemeproteins that play a key role in metabolism of drugs and xenobiotics. Evaluation of the effect of chemicals on CYP isozymes is useful to minimize the adverse drug reactions and toxicities in drug development process. Tox21 chemicals were tested for their effect on CYP enzyme activities by using P450-Glo (TM) screening systems (Promega Corporation, Madison, WI). These systems provide a luminescent method containing proluciferin substrates and are converted to luciferin products by CYP isozymes. The luciferin products formed are detected with a luciferin detection reagent, and the amount of light produced is proportional to CYP activity. P450-Glo (TM) CYP2D6 screening system (Catalog. No. V9890) was used to detect the compounds that interfere in CYP2D6 activity.
Tox21 Assay Protocol Summary: Two ul of enzyme-substrate mix was dispensed into medium binding white/solid 1536-well plates (Greiner Bio-One North America Inc., Monroe, NC) using a BioRaptr Flying Reagent Dispenser (FRD, Beckman Coulter, Brea, CA). […] The assay plates were incubated at room temperature for 10 min. Then 2 ul of NADPH regeneration solution was added to each well of the assay plates using an FRD and incubated at room temperature for 1 h. The reaction was stopped by adding 4 ul of detection reagent using an FRD and after 20 min incubation at room temperature the luminescence signal was measured using a ViewLux plate reader (Perkin Elmer, Shelton, CT). Data were expressed as relative luminescence units.
Consider `C=C(Cl)CCl`, for which the Potency result was “inactive”.

Regarding `C/C(=N\NC(=O)Nc1cc(F)cc(F)c1)c1ncccc1C(=O)O`, the Potency result is “inactive”.

Take `CCCCS(=O)(=O)Cl`: the Potency result is “inactive”.

As to `COc1ccc2c(C(=O)c3ccc(Cl)cc3)c(C)n(CC(=O)O)c2c1`, the Potency entry was “inactive”.

Turning to `OCC(Cl)CCl` (stereo not given), the Potency result was “inactive”.

In the case of `O=C(NC(O)C(Cl)(Cl)Cl)NC(O)C(Cl)(Cl)Cl` (stereo not given), the Potency entry was “inactive”.

`CNC(=O)Oc1ccccc1C(C)C`: the Potency entry was “inactive”.

`[P]#[In]`: the Potency result is “inactive”.

On to `CC[C@@H](CO)NC(=O)[C@@H]1C=C2c3cccc4c3c(cn4C)C[C@H]2N(C)C1`, for which the Potency was 6.92 µM (active).

Consider `CC[C@H](N)c1ccccc1`, for which the Potency was 35.6 µM (active).

For `O=C1CCCCC1Cl` (stereo not given), the Potency result was “inactive”.

As for `Cn1c(N)nc2c3cccnc3ccc21`, the Potency is 12 µM (active).

As for `CCN[C@H](C)Cc1cccc(C(F)(F)F)c1`, the Potency was 2.24 µM (active).

Regarding `c1ccc2c(c1)CCNC2`, the Potency was 7.28 µM (active).

Consider `CC(Cl)(Cl)Cl`, for which the Potency result is “inactive”.

Regarding `CCc1ccc(C2CCNCC2)cc1`, the Potency was 0.617 µM (active).

As for `CCCCOC(C)=O`, the Potency result was “inactive”.

Turning to `O=c1[nH]oc2c1CCNC2`, the Potency entry is “inactive”.

For the compound `Cc1ccc2c(c1)C1CN(C)CCC1N2` (stereo not given), the Potency was 4.25 µM (active).

On to `C=C(Cl)CSC(=S)N(CC)CC`, for which the Potency result is “inactive”.

Regarding `CCCOC(=O)c1cncn1C(C)c1ccccc1` (stereo not given), the Potency entry is “inactive”.

Consider `CC(C)[N+](C)(CCC(C(N)=O)(c1ccccc1)c1ccccc1)C(C)C`, for which the Potency was 0.776 µM (active).

Consider `Clc1ccc(C(Cl)(Cl)Cl)cn1`, for which the Potency entry is “inactive”.

Turning to `O=C/C=C/c1ccco1`, the Potency result was “inactive”.

For the compound `CCOP(=O)(CN(CCO)CCO)OCC`, the Potency entry was “inactive”.

In the case of `N[C@@H](Cc1ccc(Oc2cc(I)c(O)c(I)c2)c(I)c1)C(=O)O`, the Potency entry is “inactive”.

For the compound `C=CC=O`, the Potency entry is “inactive”.

On to `CN(C)CCN(C)C`, for which the Potency result is “inactive”.

For `ClCCCCCCCl`, the Potency result was “inactive”.

With `O=P(O)(O)CN(CP(=O)(O)O)CP(=O)(O)O`, the Potency entry is “inactive”.

Consider `C[C@H](N)C(=O)c1ccccc1`, for which the Potency was 42.2 µM (active).

Turning to `CC1N=C(N)OC1c1ccccc1` (stereo not given), the Potency was 9.81 µM (active).

`N=C(N)[Se]`: the Potency result was “inactive”.

In the case of `CCN1CCCC1CNC(=O)C(O)(c1ccccc1)c1ccccc1` (stereo not given), the Potency was 4.9 µM (active).

As for `CCC1(c2ccccc2)CCC(=O)NC1=O` (stereo not given), the Potency result is “inactive”.

On to `COC(=O)[C@@H](N)CCCN/C(N)=N/[N+](=O)[O-]`, for which the Potency entry is “inactive”.

Take `C/C=C/CC#N`: the Potency entry was “inactive”.

As for `CCOC(=O)COc1ccc(Cl)cc1Cl`, the Potency entry was “inactive”.

As to `CCCCCCCCBr`, the Potency entry is “inactive”.

On to `COc1cc(CCN)cc(OC)c1OC`, for which the Potency result is “inactive”.

The values are drawn from PubChem BioAssay (Tox21).
